The results in this text go back to PubChem BioAssay.

For experiment [1], the system named is Wnt5a (protein binding on small-molecule microarray). Nature of the experiment: small molecules binding Wnt5a protein – biophysical, small-molecule microarray, 635/667 nm fluorescence, primary screen (AID 1142).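 Further: fluorescence read at 667 nm with signal to noise per printed feature.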 Conditions: 635 nm fluorescence, higher = more signal.
The nature of experiment [2]: ATP-based viability of Huh7 replicon cells – cell-based, CellTiter-Glo luminescence, basal, 48 h, cytotoxicity control for HCV replication inhibitor project, primary screen (AID 1143).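 Further: Huh7 hepatoma cells carrying a hepatitis C replication reporter with no stimulus; test concentration not given here.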 As to conditions: higher = more signal, called active from +8 up or from −8 down.
Experiment [3] in a line: Pseudomonas biofilm growth suppression – PAO1 strain, BacTiter-Glo luminescence, LB-PBS, primary screen (AID 1144). Conditions: P. aeruginosa PAO1 biofilm, 12 h, higher = more signal.
A short description of experiment [4]: basal CRE-LacZ reporter activity in PC12 – cell-based, unstimulated, primary screen (AID 1145). Conditions: no forskolin, luminescence, 4.5 h, higher = more signal, called active from +8 up or from −8 down.
The nature of experiment [5]: forskolin-driven CRE-LacZ activity in PC12 – cell-based, CRE-LacZ reporter, forskolin-stimulated, primary screen (AID 1146).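 Further: PC12 cells with 6xCRE LacZ reporter stimulated by forskolin 10 µM; beta-galactosidase reporter signal reflecting CREB driven transcription.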 As to conditions: luminescence, 4.5 h, higher = more signal, called active from +8 up or from −8 down.
Experiment [6] concerns the target Streptavidin (Streptomyces avidinii) (UniProt P22629). The experiment in a line: compounds binding control protein streptavidin – biophysical, small-molecule microarray, 635/667 nm fluorescence, artefact control for SMM compound annotation, primary screen (AID 1147).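 Further: signal reflects streptavidin binding to arrayed compounds as a control protein.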 Conditions: higher = more signal.
Experiment [7] in a line: probe aInhba binding on compound microarray – biochemical, small-molecule microarray, 635/667 nm fluorescence, primary screen (AID 1148).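 Further: score merges 667nm spot fluorescence with signal-to-noise for antibody binding to printed compounds.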 As to conditions: higher = more signal.
The target of experiment [8] is Torsin-1A (Homo sapiens) (UniProt O14656). Nature of the experiment: TOR1A wild-type binding on microarray – cell lysate, small-molecule microarray, lysate, 635/667 nm, primary screen (AID 1149). Conditions: COS7 hTOR1A-WT lysate, 635 nm fluorescence, higher = more signal.
Torsin-1A (Homo sapiens), sequence (O14656 whole entry, looked up): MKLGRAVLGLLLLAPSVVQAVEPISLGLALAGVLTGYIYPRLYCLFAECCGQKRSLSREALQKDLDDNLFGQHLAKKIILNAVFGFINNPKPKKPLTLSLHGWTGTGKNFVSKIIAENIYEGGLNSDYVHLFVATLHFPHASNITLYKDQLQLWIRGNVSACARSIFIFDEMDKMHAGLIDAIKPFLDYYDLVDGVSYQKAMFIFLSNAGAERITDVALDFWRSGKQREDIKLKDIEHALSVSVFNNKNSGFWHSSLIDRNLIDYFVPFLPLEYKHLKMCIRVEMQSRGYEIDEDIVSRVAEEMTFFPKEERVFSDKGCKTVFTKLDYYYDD
The target is the same in experiment [9]. Nature of the experiment: torsin A mutant lysate binding on microarrays – cell lysate, small-molecule microarray, COS7 lysate, 635/667 nm fluorescence, primary screen (AID 1150).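 Further: score pools 667 nm emission and signal to noise measuring lysate protein binding.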 Conditions: COS7 hTOR1A mutant lysate, 635 nm fluorescence, higher = more signal.
Experiment [10] concerns Sonic hedgehog protein (Shh). The experiment in a line: Sonic hedgehog microarray binding compounds – biochemical, small-molecule microarray, 635/667 nm fluorescence, primary screen (AID 1151).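 Further: Shh protein binding to compounds spotted on small-molecule microarray slides; score combines spot fluorescence intensity with signal-to-noise across triplicate slides.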 As to conditions: 635 nm fluorescence, higher = more signal.
Experiment [11] in a line: optical density shifts of acrAB sulA E. coli – strain DRC41, OD650, 48 h, E. coli filamentation inducer project, primary screen (AID 1152).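 Further: E. coli MC1000 strain DRC41 lacking acrAB efflux pump and sulA.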 Conditions: higher = more signal, called active from +8 up or from −8 down.
Experiment [12] in a line: probe aLefty1 binding on compound microarray – biochemical, small-molecule microarray, 635/667 nm fluorescence, primary screen (AID 1153).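 Further: score merges spot fluorescence with signal-to-noise ratio from the scanned slide images.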 As to conditions: higher = more signal.
Experiment [13] can be described thus: plasmodial surface anion channel blockers, osmotic lysis – cell-based, P. falciparum Indochina, OD700, 1 h, primary screen (AID 1154). As to conditions: P. falciparum Indochina infected RBC osmotic lysis, higher = more signal, called active from +8 up or from −8 down.
The nature of experiment [14]: plasmodial surface anion channel blockers, osmotic lysis – cell-based, P. falciparum Indochina, OD700, 2 h, primary screen (AID 1155).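 Further: lysis reports solute entry through the parasite surface anion channel PSAC.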 Conditions: P. falciparum Indochina infected erythrocytes, higher = more signal, called active from +8 up or from −8 down.
Experiment [15] is described as follows: changes in parasitized red cell lysis, either direction – P. falciparum Indochina, OD700, 3 h, PSAC antagonist project, primary screen (AID 1156). Conditions: P. falciparum-infected erythrocytes, osmotic lysis, higher = more signal, called active from +8 up or from −8 down.
Experiment [16] in a line: plasmodial surface anion channel blockers, osmotic lysis – cell-based, P. falciparum Indochina, OD700, 18 h, primary screen (AID 1157). Conditions: P. falciparum Indochina infected erythrocytes, osmotic lysis OD700, 18 h; higher = more signal, called active from +8 up or from −8 down.
Experiment [17] in a line: S6 kinase pathway phospho-S6 level changes – cell-based, A549, cytoblot, luminescence, serum-stimulated, primary screen (AID 1158).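 Further: serum-stimulated A549 lung adenocarcinoma cells; signal is phosphorylated S6 detected by cytoblot immunostaining with HRP secondary.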 Conditions: 5 h, higher = more signal.
In experiment [18] the target is NADPH oxidase 2 (Homo sapiens) (UniProt P04839). Nature of the experiment: compounds shifting NOX2 Amplex Red fluorescence – cell-based, HEK293-NOX2, PMA-stimulated, NOX inhibitor project, primary screen (AID 1159). Further: test concentration not given here. Conditions: 45 min, higher = more signal, called active from +8 up or from −8 down.
NADPH oxidase 2 (Homo sapiens), sequence (P04839 whole entry, looked up): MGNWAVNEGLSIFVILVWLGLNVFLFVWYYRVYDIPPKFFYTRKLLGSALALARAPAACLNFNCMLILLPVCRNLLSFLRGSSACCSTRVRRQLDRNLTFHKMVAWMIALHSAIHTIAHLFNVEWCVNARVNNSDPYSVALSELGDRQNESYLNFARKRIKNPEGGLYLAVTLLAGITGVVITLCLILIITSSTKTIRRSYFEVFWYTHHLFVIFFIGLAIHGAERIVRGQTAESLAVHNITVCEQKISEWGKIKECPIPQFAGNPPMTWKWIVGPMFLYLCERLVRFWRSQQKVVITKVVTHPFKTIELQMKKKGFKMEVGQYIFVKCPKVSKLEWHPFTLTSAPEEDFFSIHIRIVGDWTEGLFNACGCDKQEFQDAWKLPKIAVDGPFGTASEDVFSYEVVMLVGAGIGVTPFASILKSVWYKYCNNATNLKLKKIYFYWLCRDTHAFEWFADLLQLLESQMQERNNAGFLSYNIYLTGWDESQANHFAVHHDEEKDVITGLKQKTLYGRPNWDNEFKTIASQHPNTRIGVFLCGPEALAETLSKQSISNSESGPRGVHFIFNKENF
The target of experiment [19] is NADPH oxidase 4 (Homo sapiens) (UniProt Q9NPH5). Nature of the experiment: compounds shifting NOX4 Amplex Red fluorescence – cell-based, HEK293-NOX4, tetracycline-induced, NOX inhibitor project, primary screen (AID 1160). Conditions: HEK293-NOX4, Amplex Red H2O2 fluorescence, 45 min; higher = more signal, called active from +8 up or from −8 down.
NADPH oxidase 4 (Homo sapiens), sequence (Q9NPH5 whole entry, looked up): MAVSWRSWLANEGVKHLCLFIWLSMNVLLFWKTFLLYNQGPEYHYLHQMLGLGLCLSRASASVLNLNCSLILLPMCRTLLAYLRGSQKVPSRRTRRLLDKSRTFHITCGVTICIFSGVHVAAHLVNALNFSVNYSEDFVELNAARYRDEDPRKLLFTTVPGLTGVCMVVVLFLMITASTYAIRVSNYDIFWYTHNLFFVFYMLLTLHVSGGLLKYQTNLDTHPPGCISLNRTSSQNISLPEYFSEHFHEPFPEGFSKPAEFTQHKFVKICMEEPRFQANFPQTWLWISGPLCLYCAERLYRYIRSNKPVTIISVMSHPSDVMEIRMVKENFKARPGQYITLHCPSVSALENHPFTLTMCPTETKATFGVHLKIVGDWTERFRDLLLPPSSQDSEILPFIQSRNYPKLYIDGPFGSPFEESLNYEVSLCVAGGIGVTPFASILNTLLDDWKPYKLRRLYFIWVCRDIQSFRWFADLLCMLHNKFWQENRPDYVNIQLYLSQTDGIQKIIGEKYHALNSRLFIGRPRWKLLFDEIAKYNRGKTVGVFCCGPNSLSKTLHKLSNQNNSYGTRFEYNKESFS
The target in experiment [20] is NADPH oxidase 5 (Homo sapiens) (UniProt Q96PH1). The experiment in a line: compounds shifting NOX5 Amplex Red fluorescence – cell-based, HEK293-NOX5, NOX inhibitor project, primary screen (AID 1161). Conditions: HEK293-NOX5, ionomycin, 45 min, higher = more signal.
NADPH oxidase 5 (Homo sapiens), sequence (Q96PH1 whole entry, looked up): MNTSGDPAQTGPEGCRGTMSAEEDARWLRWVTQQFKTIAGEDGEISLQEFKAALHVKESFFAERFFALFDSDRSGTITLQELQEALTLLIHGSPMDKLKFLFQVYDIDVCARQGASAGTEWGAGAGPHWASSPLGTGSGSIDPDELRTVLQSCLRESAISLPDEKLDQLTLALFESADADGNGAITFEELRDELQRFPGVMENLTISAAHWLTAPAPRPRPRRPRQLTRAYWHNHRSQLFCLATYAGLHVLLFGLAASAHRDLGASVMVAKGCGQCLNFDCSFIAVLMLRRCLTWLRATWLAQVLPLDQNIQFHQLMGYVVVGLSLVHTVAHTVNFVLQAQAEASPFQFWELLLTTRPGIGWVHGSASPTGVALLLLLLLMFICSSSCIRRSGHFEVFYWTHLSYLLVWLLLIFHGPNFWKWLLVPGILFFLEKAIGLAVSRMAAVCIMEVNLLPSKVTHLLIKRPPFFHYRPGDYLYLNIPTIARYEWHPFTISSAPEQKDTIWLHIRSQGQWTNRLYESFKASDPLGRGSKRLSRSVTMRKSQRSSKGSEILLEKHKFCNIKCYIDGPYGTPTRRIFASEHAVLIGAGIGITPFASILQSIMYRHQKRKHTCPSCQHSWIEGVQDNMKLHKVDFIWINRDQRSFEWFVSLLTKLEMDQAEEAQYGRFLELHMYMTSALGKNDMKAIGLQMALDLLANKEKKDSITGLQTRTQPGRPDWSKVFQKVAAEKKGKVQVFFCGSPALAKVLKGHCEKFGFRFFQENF

Each structure is given as a SMILES string. Calls of active or inactive are those of the source. Unless noted, how the calls were made is not given here.

Streptavidin (Streptomyces avidinii), sequence (P22629 whole entry, looked up): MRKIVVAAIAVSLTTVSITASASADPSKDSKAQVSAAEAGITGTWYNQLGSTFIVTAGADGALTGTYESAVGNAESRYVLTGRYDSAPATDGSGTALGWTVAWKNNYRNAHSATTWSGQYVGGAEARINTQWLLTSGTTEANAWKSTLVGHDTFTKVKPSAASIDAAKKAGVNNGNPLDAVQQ

For `Cc1ccc(N2C(=O)c3ccccc3[C@@H](C(=O)NCC(F)(F)F)[C@@H]2c2ccc(CO)cc2)nc1`, the composite z-score in experiment [1] was 0.0023; in experiment [6], -1.62; in [7], 0.17; in experiment [8], -1.76; in experiment [9], -1.78; in experiment [10], 0.0716. Also, the composite z-score in experiment [12] was -0.0099. For the same molecule, the z-score in experiment [2] is -0.977 (inactive); in [3] it was 0.00438 (inactive); in experiment [4] it was 0.791 (inactive); in experiment [5] it was 0.495 (inactive); in experiment [11], 0.734 (inactive); in experiment [13], 1.32 (inactive). Also, the z-score is 0.422 (inactive) in experiment [14]; 0.827 (inactive) in experiment [15]; 0.38 (inactive) in experiment [16]; 0.189 in [17]; 1.22 (inactive) in [18]; 0.32 (inactive) in [19]. In addition, in [20], the z-score was -0.914.

For the molecule `COc1cc2c(cc1OC)CN(C(=O)[C@H]1[C@@H]3C(=O)O[C@@H](c4ccccc4)[C@@H](c4ccccc4)N3[C@@H](c3ccc(O)cc3)[C@]13C(=O)Nc1ccc(C#CC4(O)CCCCCC4)cc13)CC2`, the composite z-score in experiment [1] was determined as 0.723; in experiment [6] it was 2.42; in experiment [7], 0.472; in experiment [8], 0.601; in experiment [9], 1.36; in experiment [10] it was 1.39. The same molecule returned a composite z-score in [12] of 1.76. Also, the z-score is -0.715 (inactive) in experiment [2]; -0.785 (inactive) in experiment [3]; 0.425 (inactive) in experiment [4]; 0.603 (inactive) in experiment [5]; -0.287 (inactive) in experiment [11]; 0.621 (inactive) in experiment [13]. For the same molecule, the z-score in experiment [14] was 1.23 (inactive); in [15] it was 0.89 (inactive); in experiment [16] it was 0.737 (inactive); in [17] it was 0.48; in [18], 1.79 (inactive); in [19], -0.239 (inactive). For the same molecule, the z-score in experiment [20] worked out at 1.02.

As to `CCCN1C(=O)[C@@]2(CCS(=O)(=O)c3ccccc3)N=C(c3ccc(OCCCO)cc3)O[C@H]2c2ccccc21`, the composite z-score in [1] is 0.286; in [6] it was -0.0174; in experiment [7], 0.0528; in experiment [8], 0.069; in experiment [9] it was 0.655; in experiment [10] it was 1.58. The same molecule had a composite z-score in experiment [12] of 0.498. Moreover, the z-score was -4.26 (inactive) in [2]; -1.6 (inactive) in experiment [3]; 0.997 (inactive) in [4]; -1.61 (inactive) in experiment [5]; 0.33 (inactive) in experiment [11]; 34.1 (active) in [13]. For the same molecule, the z-score in experiment [14] is 32.4 (active); in experiment [15], 1.93 (inactive); in experiment [16], 3.19 (inactive); in experiment [17], 0.43; in [18] it was -2.38 (inactive); in experiment [19], -0.683 (inactive). In addition, the z-score in [20] was -1.74.

For the molecule `CCCC=C(CCC)[C@@H](NS(=O)(=O)c1cccc(C(F)(F)F)c1)c1ccc(C(=O)OC)cc1`, the composite z-score in [1] is 1.16; in experiment [6], 0.0276; in [7] it was 1.43; in experiment [8], 0.258; in experiment [9], -0.223; in experiment [10], 0.116. The molecule further showed a composite z-score in [12] of 1.6. Besides, the z-score is 0.0804 (inactive) in [2]; -0.109 (inactive) in experiment [3]; -0.182 (inactive) in [4]; -0.547 (inactive) in [5]; -0.77 (inactive) in experiment [11]; -0.82 (inactive) in [13]. Further, the z-score in experiment [14] is -0.868 (inactive); in experiment [15], -0.723 (inactive); in [16] it was -1.41 (inactive); in experiment [17] it was 0.213; in experiment [18] it was 0.139 (inactive); in experiment [19], 0.449 (inactive). Moreover, the z-score in [20] was 1.87.

Turning to `CC(C)=C1C(=O)C(c2ccccc2)=C2CN3C(=O)N(CCc4ccccc4)C(=O)[C@]3(Cc3ccccc3)[C@H]21`, the composite z-score was -0.355 in experiment [1]; 0.0686 in experiment [6]; 0.128 in [7]; -2.07 in experiment [8]; -1.13 in experiment [9]; -1.32 in experiment [10]. The same molecule came in with a composite z-score in [12] of 0.341. The z-score in [2] is -0.462 (inactive); in [3], 0.105 (inactive); in experiment [4] it was 0.783 (inactive); in experiment [5], 0.379 (inactive); in [11] it was -1.7 (inactive); in experiment [13], 20.9 (active). Also, the z-score in experiment [14] was 3.79 (inactive); in experiment [15], 1.3 (inactive); in [16] it was 0.913 (inactive); in experiment [17], -0.621; in experiment [18], -0.379 (inactive); in experiment [19], 0.1 (inactive). The z-score in experiment [20] amounted to 0.365.

For the molecule `C[C@@H]1NC(=O)[C@H](Cc2ccccc2)NC(=O)[C@@]23C(=O)N[C@@H](Cc4ccccc4)C2[C@H](C)[C@@]2(C)O[C@H]2C3/C=C/C/C=C\CNC1=O` (stereo not given in full), the composite z-score in experiment [1] was -0.401; in [6] it was -0.528; in experiment [7] it was -0.128; in [8], -0.0926; in [9], -0.0686; in [10], 0.596. The composite z-score in experiment [12] is -0.169. The z-score in experiment [2] is 0.0081 (inactive); in experiment [3], 0.683 (inactive); in experiment [4], 0.125 (inactive); in experiment [5], 0.349 (inactive); in [11], -1.13 (inactive); in experiment [13], 1.87 (inactive). Besides, the z-score was 0.316 (inactive) in [14]; 0.134 (inactive) in [15]; -0.0643 (inactive) in experiment [16]; -0.248 in experiment [17]; 0.832 (inactive) in [18]; -0.951 (inactive) in experiment [19]. Moreover, the z-score in experiment [20] amounted to 0.906.

As to `COc1ccc([Si](C)(C)[C@H]2[C@H](CC(=O)N(CCO)Cc3ccccc3)O[C@@]3(C(=O)N(C)c4ccccc43)[C@@H]2C)cc1`, the composite z-score in experiment [1] is 0.321; in experiment [6] it was 0.153; in experiment [7], -0.0986; in experiment [8] it was 0.0317; in experiment [9], 0.83; in experiment [10], 1.65. Further, the composite z-score in [12] came to 0.106. Also, the z-score in [2] was -5.59 (inactive); in experiment [3] it was -0.306 (inactive); in experiment [4], 4.69 (inactive); in [5], 0.0125 (inactive); in [11] it was 1.28 (inactive); in experiment [13] it was 9.01 (active). The z-score in experiment [14] is 0.781 (inactive); in experiment [15] it was -1.12 (inactive); in experiment [16], -0.698 (inactive); in experiment [17], 0.342; in [18] it was -0.246 (inactive); in [19] it was 0.129 (inactive). For the same molecule, the z-score in experiment [20] is -2.43.

Consider `CCCC=C(CCC)[C@@H](NC(=O)c1ccc(C(F)(F)F)cc1)c1ccccc1`, for which the composite z-score in experiment [1] was -0.191; in [6], 0.233; in [7] it was 0.208; in experiment [8] it was 0.518; in experiment [9], 0.199; in [10], -0.634. Moreover, the composite z-score in [12] was determined as 0.718. Further, the z-score was -3.91 (inactive) in experiment [2]; -0.383 (inactive) in experiment [3]; 0.962 (inactive) in experiment [4]; -0.0536 (inactive) in experiment [5]; -1.25 (inactive) in [11]; 0.666 (inactive) in [13]. Also, the z-score in experiment [14] was -0.96 (inactive); in experiment [15], 0.394 (inactive); in experiment [16], -1.05 (inactive); in experiment [17] it was 1.47; in experiment [18], -3.96 (inactive); in experiment [19], -3.71 (inactive). Also, the z-score in [20] was -3.65.
